Source: PubChem BioAssay (NCI)
This is part of a sample that, as a whole, favours compounds with a hit. Of some 83,000 tested, about 20% had one in any assay.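 Percent growth is the endpoint: 0 to 100 indicates growth inhibition (40 means 60% inhibition), 0 means no net growth, and negative values indicate cell death.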 A number with no mark means an inactive call. The source made the active and inactive calls. How the source made its calls: active means growth percent below 10; inactive means the rest.

Experiments:
Test in all cases: NCI-60 one-dose screen, 48 h (100 = growth as untreated, 0 = no growth, -100 = all killed)
Conditions in all cases: 10 µM unless noted
[1] = tested on: DU-145 prostate
[2] = tested on: K-562 leukemia
[3] = tested on: MALME-3M melanoma
[4] = tested on: MDA-MB-231 breast
[5] = tested on: RXF 393 renal
[6] = tested on: SF-268 CNS
[7] = tested on: SF-295 CNS
[8] = tested on: SF-539 CNS
[9] = tested on: UACC-257 melanoma
[10] = tested on: M14 melanoma
[11] = tested on: HCT-15 colon
[12] = tested on: HT29 colon
[13] = tested on: SNB-75 CNS
[14] = tested on: SNB-19 CNS
[15] = tested on: U251 CNS
[16] = tested on: PC-3 prostate
[17] = tested on: SK-MEL-5 melanoma
[18] = tested on: UACC-62 melanoma
[19] = tested on: LOX IMVI melanoma
[20] = tested on: SK-MEL-28 melanoma

SMILES | growth [1] | growth [2] | growth [3] | growth [4] | growth [5] | growth [6] | growth [7] | growth [8] | growth [9] | growth [10] | growth [11] | growth [12] | growth [13] | growth [14] | growth [15] | growth [16] | growth [17] | growth [18] | growth [19] | growth [20]
Cc1cc(O)c(C2=NN(c3ccc(S(N)(=O)=O)cc3)C(c3ccc(Cl)cc3)C2)c(C)c1Cl (centres undefined) | 49.3% | 21% | 103% | 59% | 48.1% | 61.7% | 20.4% | 79% | 74.1% | 39.1% | 65.2% | 55.1% | 67.4% | 89.8% | 70% | 12.1% | 81.7% | 53% | 52.4% | 76.3%
O=C(CCc1nc2sc3c(c2c(=O)[nH]1)CCC3)NCc1cn(-c2ccccc2)nc1-c1ccccc1 | 48.7% | 84.6% | 47.7% | 11.4% | 48.8% | 65.3% | 46.2% | 83.3% | 98.5% | 74.5% | 86% | 83.3% | -59% (active) | 49.8% | 44% | 29.9% | 72.5% | 88.6% | 44% | 79.1%
CC(C)(C)CC(C)(C)NCc1cc(C(C)(C)C)cc(CNC(C)(C)CC(C)(C)C)c1O | 66.6% | 3.08% (active) | 51% | 23.3% | 76.2% | 85.2% | 57.7% | 83.8% | 75.3% | 70.1% | 56.8% | 11.1% | 60.8% | 77.2% | 49.7% | 47.9% | 36.8% | 82.9% | 45.6% | 80.5%
N#Cc1ccc(NC(=O)Nc2nc3ccc(OC(F)(F)F)cc3s2)cc1 | 23.1% | 1.23% (active) | -7.94% (active) | -18.4% (active) | 21.9% | 21.1% | -25.8% (active) | 7.97% (active) | -20.7% (active) | 5.97% (active) | 0.568% (active) | -3.66% (active) | -8.15% (active) | 15.1% | 4.34% (active) | 2.88% (active) | -53.3% (active) | 2.82% (active) | 1.35% (active) | 19.3%
CCSc1ccc([C@@H]2[C@@H](N)C(=O)N2c2cc(OC)c(OC)c(OC)c2)cc1 | 23.7% | 7.64% (active) | 63.8% | 41% | -17% (active) | 54.6% | 10.2% | -22.6% (active) | 67.7% | -15.5% (active) | 19.9% | 12.1% | 36.2% | 32% | 28.1% | 28.5% | 20% | 33.9% | 50.7% | 61.6%
CN(C)CCOc1nc2c3ccncc3cc(-c3cccc(Cl)c3)c2c2cnccc12 | 30.7% | -34.7% (active) | 40.1% | 24% | 1.01% (active) | 35.1% | 31.6% | 32% | 47.3% | 26% | 22.1% | 17% | 39.8% | 28.4% | 28% | 30.1% | 10.8% | 24.6% | 5.79% (active) | 13.3%
COc1ccc2cc(-c3nc(C)c(C(C)=O)c(-c4ccc(C)cc4)n3)ccc2c1 | 107% | 125% | 91.2% | 81% | 81.6% | 101% | 99.6% | 89.6% | 101% | 91.1% | 88.2% | 82.4% | 98.5% | 92.8% | 94.5% | 85.9% | 75.4% | 71.7% | 101% | 101%
O=C(O)/C=C(\c1nc2ccc([N+](=O)[O-])cc2[nH]1)c1cc(Cl)ccc1O | 39.9% | 14.7% | 6.7% (active) | 13.1% | 39.1% | 32.2% | 21.6% | 26.3% | 17.8% | 25.8% | 21.1% | 36.2% | 50.4% | 18.5% | 16.9% | 14.1% | -28% (active) | -3.61% (active) | 21% | 20.8%
COc1cc(C2CC(c3cccc(Nc4ccnc5cc(Cl)ccc45)c3)=NN2c2ccc(Cl)cc2)cc(OC)c1OC (centres undefined) | 75.1% | 11.2% | 44.5% | 67% | 62.1% | 51.9% | 3.25% (active) | 43.3% | 57.1% | 25.4% | 54.2% | 76% | 62.4% | 85.9% | 75.2% | 51% | 34.2% | 9.05% (active) | 43.5% | 51.4%
CCCCN(CCCC)CCCN=c1nc2c(c(N)n1-c1ccccc1)c(=S)n(-c1ccccc1)c(=S)n2-c1ccccc1 | -100% (active) | -90.3% (active) | -91.5% (active) | -89.1% (active) | -67.7% (active) | -94% (active) | -100% (active) | -97.7% (active) | -73.1% (active) | -86.3% (active) | -73.3% (active) | -63.3% (active) | -94.2% (active) | -87.4% (active) | -100% (active) | -70.8% (active) | -100% (active) | -99.4% (active) | -89.7% (active) | -100% (active)
Clc1ccc(-c2nc(Br)cn3ccnc23)cc1 | 91% | 90.2% | 103% | 69.6% | 90.4% | 81.7% | 93.4% | 81.6% | 95.8% | 94.3% | 86.1% | 87.6% | 91% | 82.5% | 78.2% | 81.6% | 80.7% | 77.4% | 77.8% | 100%
CCCCc1n(Cc2ccc3ccccc3n2)cc[n+]1Cc1ccc2ccccc2n1 | 40.8% | 6.71% (active) | -2.99% (active) | 9.88% (active) | 20.8% | 19.9% | 25.2% | 16.3% | -11.9% (active) | 17.1% | 87.8% | 5.9% (active) | 17.5% | 10.4% | 11.6% | 16.2% | -76.3% (active) | -6.58% (active) | -22.2% (active) | 16.1%
Cc1ccc(NC(=O)Cn2nncc2CN2C(=O)CSC2=O)cc1C | 106% | 106% | 99% | 111% | 103% | 98.5% | 103% | 101% | 102% | 105% | 94.5% | 105% | 93.3% | 97.9% | 103% | 99.3% | 98.7% | 102% | 93.6% | 
COc1cc(C(=O)/C=C/c2cn(-c3ccccc3)nc2-c2cccc(Nc3ccnc4cc(Cl)ccc34)c2)cc(OC)c1OC | 76.9% | 59.5% | 73% | 62.9% | 86.7% | 93.6% | 117% | 98% | 111% | 100% | 87.4% | 77.1% | 107% | 116% | 88.1% | 107% | 71.4% | 104% | 71.5% | 93.9%
C=CCn1c(C)nc2cc(Nc3nc(N4CCOCC4)nc4nc[nH]c34)ccc21 | 109% | 71% | 97.7% | 77.7% | 85.1% | 99% | 85% | 87.3% | 94% | 97% | 90.9% | 99.7% | 80.4% | 95.4% | 91.3% | 79.9% | 96.2% | 88.9% | 95.2% | 102%
Clc1ccc(Nc2ncnc3c2sc2ncccc23)c(Cl)c1 | 20.1% | 43.4% | 58.2% | 61.1% | 34% | 18.4% | 17.9% | 6.17% (active) | 39.3% | -25.6% (active) | 47.7% | 39.4% | 42.3% | 27.4% | 27% | 49.5% | 28% | 12.7% | 4.08% (active) | 65.9%
